The values below come from PubChem BioAssay (NCATS).

Inconclusive results are not listed. Entries that show only a call come without a potency. The source made the active and inactive calls. Calls come from the whole dose curve; as a rule, active = well fitted curve in the direction sought with a large enough effect; inconclusive = small, poorly fitted or top-dose-only effect, or another doubt; inactive = no such curve, though single readings can be large; an effect the other way counts as inactive or inconclusive.

The target of assay [1] is Arylsulfatase A (Homo sapiens) (UniProt P15289). The assay can be described thus: qHTS screen for enhancers of Arylsulfatase A (ASA1): LOPAC Validation Assay (AID 720538). Note: potency is the fitted concentration of half-maximal effect. The essentials:
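SV40-transformed skin fibroblasts from an MLD patient (ASA-I179S) were treated with compounds for 48h at 37 degree C, then lysed with 0.5mM pNCS final substrate for 14h at room temperature; NaOH stop, fluorescence read (Ex=525 nm; Em=598 nm).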
On the technique in general: Quantitative high-throughput screening tests each substance at several concentrations.

A short description of assay [2]: qHTS for compounds that reverse cellular toxicity of Amyloid beta (A-beta) peptide in yeast: LOPAC Validation Assay (AID 720559). The essentials:
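Yeast cells expressing toxic A-beta were combined with pinned compounds in growth medium and incubated 48 hr at 30 C. Growth was read as absorbance at 600 nm and normalized to DMSO and to an equimolar FeCl3/clioquinol positive control.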

The nature of assay [3]: qHTS for Activators of Parkin Expression: LOPAC Validation Assay (FLuc Reporter) (AID 720573; note: potency is the fitted concentration of half-maximal effect). The essentials:
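Neuronal cell line stably carrying FLuc/NLuc coincidence reporter under Parkin promoter; cells plated 24 h, then compounds added in 7-point dose response for 24 h at 37 C. FLuc luminescence read; normalized to DMSO and positive control (100%).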

The target of assay [4] is Hexokinase-4 (Homo sapiens) + Glucokinase regulatory protein (Homo sapiens) (UniProt P35557+Q14397). The assay can be described thus: qHTS assay for inhibitors of recombinant human GCK-GKRP interaction: Diaphorase-coupled assay (AID 743205). The essentials: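 GST-GCK (10 nM) with FLAG-GKRP (10 nM), 5 mM glucose and 0.4 mM ATP in pH 7.6 Hepes; compounds preincubated 20 min with substrate. G6PDH/diaphorase coupling converts resazurin to resorufin, read kinetically (ex 525/em 590 nm) for 30 min.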
Sequence of Hexokinase-4 (Homo sapiens) + Glucokinase regulatory protein (Homo sapiens) (P35557 whole entry, looked up): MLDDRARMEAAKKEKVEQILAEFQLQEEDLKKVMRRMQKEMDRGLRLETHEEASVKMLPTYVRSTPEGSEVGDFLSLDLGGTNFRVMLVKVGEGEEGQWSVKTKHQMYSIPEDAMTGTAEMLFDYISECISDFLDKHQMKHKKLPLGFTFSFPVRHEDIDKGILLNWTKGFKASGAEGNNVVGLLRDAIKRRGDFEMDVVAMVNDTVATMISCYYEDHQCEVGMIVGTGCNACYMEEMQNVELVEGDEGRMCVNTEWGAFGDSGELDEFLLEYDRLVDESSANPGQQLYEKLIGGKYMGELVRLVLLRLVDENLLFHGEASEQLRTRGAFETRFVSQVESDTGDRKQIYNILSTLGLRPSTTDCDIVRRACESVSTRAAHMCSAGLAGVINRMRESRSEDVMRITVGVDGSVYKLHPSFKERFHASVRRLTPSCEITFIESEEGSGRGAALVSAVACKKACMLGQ
Sequence of Hexokinase-4 (Homo sapiens) + Glucokinase regulatory protein (Homo sapiens) (Q14397 whole entry, looked up): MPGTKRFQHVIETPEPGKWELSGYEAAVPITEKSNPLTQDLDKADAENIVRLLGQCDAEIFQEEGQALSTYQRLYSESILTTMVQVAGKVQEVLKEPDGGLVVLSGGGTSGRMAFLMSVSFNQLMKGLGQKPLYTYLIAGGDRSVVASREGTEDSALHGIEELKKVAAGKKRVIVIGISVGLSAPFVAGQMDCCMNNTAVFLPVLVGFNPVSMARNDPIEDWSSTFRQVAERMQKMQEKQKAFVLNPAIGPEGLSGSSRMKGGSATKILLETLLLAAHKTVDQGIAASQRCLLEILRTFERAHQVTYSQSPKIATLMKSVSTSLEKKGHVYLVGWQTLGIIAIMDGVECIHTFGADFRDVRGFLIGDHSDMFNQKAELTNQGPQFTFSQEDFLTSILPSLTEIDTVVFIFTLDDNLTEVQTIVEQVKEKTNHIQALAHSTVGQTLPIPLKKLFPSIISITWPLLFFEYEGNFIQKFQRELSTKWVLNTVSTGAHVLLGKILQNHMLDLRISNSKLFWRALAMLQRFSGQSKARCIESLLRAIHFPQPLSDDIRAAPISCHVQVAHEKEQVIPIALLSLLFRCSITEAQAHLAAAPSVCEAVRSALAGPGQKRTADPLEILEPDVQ

Sequence of Arylsulfatase A (Homo sapiens) (P15289 whole entry, looked up): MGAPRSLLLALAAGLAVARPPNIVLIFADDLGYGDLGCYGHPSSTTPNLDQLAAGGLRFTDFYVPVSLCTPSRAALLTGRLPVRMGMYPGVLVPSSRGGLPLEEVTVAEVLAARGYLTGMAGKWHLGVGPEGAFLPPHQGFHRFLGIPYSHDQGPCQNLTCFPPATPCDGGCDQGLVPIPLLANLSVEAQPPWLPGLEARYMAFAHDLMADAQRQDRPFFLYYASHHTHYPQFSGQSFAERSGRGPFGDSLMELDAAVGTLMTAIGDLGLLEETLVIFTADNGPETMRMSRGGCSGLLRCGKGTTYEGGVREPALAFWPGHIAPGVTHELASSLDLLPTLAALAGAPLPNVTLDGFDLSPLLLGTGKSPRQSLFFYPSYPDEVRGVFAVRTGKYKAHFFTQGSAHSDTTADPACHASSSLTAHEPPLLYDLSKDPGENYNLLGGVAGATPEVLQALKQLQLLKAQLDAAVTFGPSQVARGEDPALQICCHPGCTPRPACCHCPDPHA

On to `COC(=O)C(N)Cc1ccc(Cl)cc1` (centres undefined), for which the Potency result in assay [1], in assay [3] and in assay [4] was “inactive” in each case. Moreover, the outcome in assay [2] was inactive.

`Nc1ncnc2c1ncn2C1CCCC1`: the Potency entry in assay [1], in assay [3] and in assay [4] was “inactive” in each case. Also, the result in assay [2] was inactive.

Regarding `C=CC1(C)CC(=O)C2(O)C(C)(O1)C(OC(C)=O)C(O)C1C(C)(C)CCC(O)C12C` (centres undefined), the Potency result in assay [1], in assay [3] and in assay [4] was “inactive” throughout. Also, in assay [2], the outcome was inactive.

On to `Oc1cc2c(cc1O)C(c1ccccc1)CNCC2` (centres undefined), for which the Potency entry in assay [1], in assay [3] and in assay [4] was “inactive” throughout. In addition, in assay [2], the result was inactive.

In the case of `Cc1nc2n(c(=O)c1CCN1CCC(c3noc4cc(F)ccc34)CC1)CCCC2O` (centres undefined), the Potency result in assay [1], in assay [3] and in assay [4] was “inactive” each time. In assay [2], the compound was called inactive.

On to `CC1CNCCN1S(=O)(=O)c1cccc2cnccc12` (centres undefined), for which the Potency entry in assay [1] and in assay [4] was “inactive” throughout. Also, in assay [2], the result was inactive.

Consider `O=c1ccn([C@@H]2O[C@H](COP(=O)(O)OP(=O)(O)O)[C@@H](O)[C@H]2O)c(=O)[nH]1`, for which the Potency result in assay [1], in assay [3] and in assay [4] was “inactive” in each case. The compound was classed as inactive in assay [2].

With `O=C(O)/C(=C/c1c(C(=O)O)[nH]c2cc(Cl)cc(Cl)c12)c1ccccc1`, the Potency result in assay [1], in assay [3] and in assay [4] was “inactive” in each case. Also, the compound was called inactive in assay [2].

Turning to `NC1CONC1=O` (centres undefined), the Potency entry in assay [1] and in assay [4] was “inactive” each time.

With `Nc1ccc2c3c(cccc13)C(=O)NC2=O`, in assay [1], the Potency is 4.26 µM (active). Further, the compound was classed as inactive in assay [2]. Moreover, the Potency entry in assay [3] and in assay [4] was “inactive” each time.

Consider `COc1cc(/C=C(\C#N)C(=O)Nc2nnc(C(F)(F)F)s2)ccc1OCc1ccc(C(F)(F)F)cc1C(F)(F)F`, for which the Potency entry in assay [1], in assay [3] and in assay [4] was “inactive” throughout. Moreover, in assay [2], the outcome was inactive.

With `O=c1cc(O)cc(/C=C/c2ccc(O)c(O)c2)o1`, the Potency result in assay [1], in assay [3] and in assay [4] was “inactive” throughout. The outcome in assay [2] was inactive.

Turning to `NC(=Nc1ccccc1)NC(=O)c1nc(Cl)c(N)nc1N`, the Potency result in assay [1] and in assay [4] was “inactive” in each case. Besides, in assay [2], the compound was classed as inactive. Also, the Potency in assay [3] is 8.2 µM (active).
